High-throughput results as filed in PubChem.
CIT2 TOR yeast = alters CIT2-GFP fluorescence in TOR pathway yeast screen | S. cerevisiae CIT2-GFP strain, flow cytometry, 3 h; 100 means same as DMSO wells | GFP response vs DMSO, % at 10 µM | actives 0.065% (n = 320,000) | AID 2029;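 active means GFP response relative to DMSO above a set limit, near the screen mean plus 3 SD, cut at about 150% in these data; inconclusive means Fewer than 70 cells measured for a yeast strain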;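 further: ratio of well median GFP fluorescence to mean of DMSO wells on the plate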
AGP1 TOR yeast = yeast TOR pathway AGP1-GFP modulation. S. cerevisiae AGP1-GFP multiplex flow cytometry, 3 h; GFP as percent of DMSO wells. GFP response vs DMSO, % at 10 µM. actives 0.02% (n = 320,000). AID 2066;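 active means GFP response relative to DMSO above a set limit, near screen average plus 3 SD, cut at about 150% in these data; inconclusive means fewer than 70 cells counted for the yeast strain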;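 further: median GFP channel fluorescence of the gated AGP1 strain per well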
LAP4 TOR yeast = alters LAP4-GFP fluorescence in TOR pathway yeast screen; S. cerevisiae LAP4-GFP multiplex, flow cytometry GFP, 3 h; median GFP as percent of DMSO wells; GFP response vs DMSO, % at 10 µM; AID 2023; actives 0.34% (n = 320,000);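 active means GFP response vs DMSO above a set limit, about the screen mean plus 3 SD, cut at about 150% in these data; inconclusive means under 70 cell events counted for the yeast strain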
MEP2-GFP yeast = modulators of TOR pathway MEP2-GFP in S. cerevisiae; S. cerevisiae MEP2-GFP strain, flow cytometry GFP, 3 h; 100% = DMSO control level; GFP response vs DMSO, % at 10 µM; actives 0.51% (n = 330,000);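 active means GFP response versus DMSO above a set limit, roughly screen mean plus 3 SD, cut at about 180% in these data; inconclusive means fewer than 70 cells counted for a yeast strain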;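 further: median GFP fluorescence of the barcode-gated MEP2-GFP cells per well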
RPL19A-GFP yeast = alters RPL19A-GFP fluorescence in TOR pathway yeast screen | actives 0.3% (n = 330,000) | AID 2025 | S. cerevisiae RPL19A-GFP strain, flow cytometry, 3 h; active compounds read low | percent response vs DMSO, % at 10 µM;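 active means percent response vs DMSO below 50%; inconclusive means fewer than 70 events counted for the yeast strain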;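 further: median channel GFP fluorescence of the barcoded RPL19A-GFP strain; ratio of sample median GFP to plate DMSO average so 100% = DMSO; lower means less RPL19A-GFP as with rapamycin TOR inhibition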
Starred values were filed as active, the others as inactive; ? = inconclusive; · = not tested or not shown; + = active, no number; ! = not confirmed by another sample; [ ] = remark or other dose. In the library only some 0.92% were active in any assay of this set; here they are far more common.

SMILES	CIT2 TOR yeast	AGP1 TOR yeast	LAP4 TOR yeast	MEP2-GFP yeast	RPL19A-GFP yeast
O=C(CNC(=O)c1ccccc1F)N/N=C\C=C\c1ccccc1	95	97	93	97	104
Cc1ccc(S(=O)(=O)N2CCc3ccccc3C2CC(=O)O)cc1 (stereo not given)	?	?	99	?	23*[may fluoresce violet]
Cc1ccc2nc(/C(C#N)=C/c3ccccc3C(=O)O)[nH]c2c1	109	104	96	105	103
COC(=O)c1ccccc1OCC(=O)NC1CCCCC1	79	97	165*	99	96
O=C(CCCCCNC(=S)Nc1ccc(Cl)cc1)C[N+](=O)[O-]	95	103	106	107	99
CCN(CC)c1ccc(/C=N/NC(=O)c2nnn(-c3nonc3N)c2-c2ccc(C)cc2)cc1	?	20	81	193*[may fluoresce violet]	33*[may fluoresce violet]
O=C1NC(=Nc2ccccc2)SC1(CO)CO	113	102	107	117	102
COc1ccccc1NC(=O)c1ccc(-n2ccnc2)c([N+](=O)[O-])c1	?	?	64	206*[may fluoresce violet]	56
O=C(O)c1cccc(N=C2NC(=O)C(CO)(CO)S2)c1	103	98	93	106	106
Cc1ccc(Sc2ncccc2[N+](=O)[O-])cc1	90	92	94	104	94
O=S(=O)(O)c1cc(O)c2c(O)c(N=Nc3cc(Cl)ccc3O)c(S(=O)(=O)O)cc2c1	85	97	95	101	97
O=C(Cc1cc2ccccc2o1)NCc1ccc(F)cc1	98	95	99	111	100
c1ccc(-c2n[nH]c(-c3ccccn3)n2)nc1	?	?	87	180*![may fluoresce violet]	13*![may fluoresce violet]
CCCCNc1c(-c2ccc(SC(C)CC)cc2)nc2ccccn12 (stereo not given)	78	83	162*	91	85
O=C(Cc1ccc(-c2ccccc2)cc1)Nc1ccccc1	?	19	95	326*[may fluoresce violet]	56
CC1(C)Cc2cccc(OCC(=O)Nc3ccccc3N3CCOCC3)c2O1	?	?	103	?	16*[may fluoresce violet]
O=S1(=O)N=C(N2CCc3ccccc3C2)c2ccccc21	?	?	87	336*[may fluoresce violet]	43*[may fluoresce violet]
CC(C)c1ccc(N2C(=O)CC(Sc3ncn[nH]3)C2=O)cc1 (stereo not given)	99	82	·	76	98
CC(C)(C)C#CC(CCc1ccccc1)OS(N)(=O)=O (stereo not given)	92	85	129	89	93
O=c1c2c(-c3ccc(Cl)cc3)csc2ncn1/N=C/c1cccc([N+](=O)[O-])c1O	147	145	201*	575*	71
Cn1c(=O)cc(SCC(=O)NCC2COc3ccccc3O2)c2ccccc21 (stereo not given)	?	22	78	397*[may fluoresce violet]	63
CCOC(=O)C1C(=O)C=C(c2ccc(C)cc2)CC1c1ccco1 (stereo not given)	92	91	113	240*	91
CC(NC(=O)CN1C(=O)NC2(CCCCCC2)C1=O)c1ccccc1 (stereo not given)	98	102	94	98	100
CCN(CC)c1ccc2cc(-c3nc4ccccc4n3C)c(=O)oc2c1	88	93	108	100	97
O=C(CSc1nnc(NC(=O)c2ccc3c(c2)OCO3)s1)NCc1ccco1	?	?	77	283*[may fluoresce violet]	47*[may fluoresce violet]
CCc1ccc(Nc2oc(C)cc(=O)c2C(C)=O)cc1	?	15	72	298*[may fluoresce violet]	90
